Measured values from PubChem BioAssay AID1159580 (chemical genetic matrix, 2015).
Hit rate of the full screen: of about 5,500 compounds, about 2,000 (36%) were called active. Not shown: some 18% with an inconclusive outcome. Cut-off read from the data, not from the text of the source: active = normalized growth mostly below about 0.91 (no sharp cut-off); inconclusive = no clear call, values can overlap the other calls; inactive = mostly above about 0.92. The list shows a part of the results.

Assay: chemical genetic growth profiling, strain panel (AID 1159580);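 note: tested at 20 µM; growth read once vehicle control cultures reached saturation at 30 °C; 1 = growth at the plate median or of vehicle wells; lower values mean less growth of the strain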
Settings: growth OD

Measured: normalized growth

Cn1c(=O)[nH]c(=O)c2[nH]cnc21
inactive: S. cerevisiae deletion strains, locus YJR075W, strain HOC1, active compounds read low 0.995 | S. cerevisiae deletion strains, locus YKL009W, strain mrt4, active compounds read low 0.998 | S. cerevisiae deletion strains, locus YKL068W, active compounds read low 0.97 | S. cerevisiae deletion strains, locus YKL085W, strain MDH1 (second series), active compounds read low 0.976 | S. cerevisiae deletion strains, locus YKL085W, strain MDH1, active compounds read low 0.976 | S. cerevisiae deletion strains, locus YKL160W, strain elf1, active compounds read low 1 | S. cerevisiae deletion strains, locus YKL190W, strain CNB1, active compounds read low 0.995 | S. cerevisiae deletion strains, locus YKR001C, strain vps1, active compounds read low 0.987 | S. cerevisiae deletion strains, locus YKR026C, strain gcn3, active compounds read low 0.984 | S. cerevisiae deletion strains, locus YKR091W, strain srl3, active compounds read low 0.992 | S. cerevisiae deletion strains, locus YLL001W, strain dnm1, active compounds read low 1.01 | S. cerevisiae deletion strains, locus YLL026W, active compounds read low 1 | S. cerevisiae deletion strains, locus YLL041C, strain sdh2, active compounds read low 1 | S. cerevisiae deletion strains, locus YLR027C, strain aat2, active compounds read low 0.974 | S. cerevisiae deletion strains, locus YLR039C, strain RIC1, active compounds read low 0.974 | S. cerevisiae deletion strains, locus YLR058C, strain SHM2, active compounds read low 0.988 | S. cerevisiae deletion strains, locus YLR102C, strain apc9, active compounds read low 0.972 | S. cerevisiae deletion strains, locus YLR113W, strain HOG1, active compounds read low 0.998 | S. cerevisiae deletion strains, locus YLR221C, strain rsa3, active compounds read low 1.01 | S. cerevisiae deletion strains, locus YLR258W, strain gsy2, active compounds read low 0.999 | S. cerevisiae deletion strains, locus YLR262C, strain YPT6 (second series), active compounds read low 0.976 | S. cerevisiae deletion strains, locus YLR262C, strain YPT6, active compounds read low 1.01 | S. cerevisiae deletion strains, locus YLR268W, strain sec22, active compounds read low 0.956 | S. cerevisiae deletion strains, locus YLR320W, strain mms22, active compounds read low 0.987 | S. cerevisiae deletion strains, locus YLR330W, strain CHS5, active compounds read low 0.991 | S. cerevisiae deletion strains, locus YLR342W, strain FKS1 (second series), active compounds read low 1.01 | S. cerevisiae deletion strains, locus YLR342W, strain FKS1, active compounds read low 1.01 | S. cerevisiae deletion strains, locus YLR357W, strain rsc2, active compounds read low 0.971 | S. cerevisiae deletion strains, locus YLR370C, strain arc18, active compounds read low 0.989 | S. cerevisiae deletion strains, locus YLR371W, strain rom2, active compounds read low 0.96 | S. cerevisiae deletion strains, locus YLR384C, strain iki3, active compounds read low 0.983 | S. cerevisiae deletion strains, locus YLR418C, strain cdc73, active compounds read low 0.983 | S. cerevisiae deletion strains, locus YML016C, strain PPZ1, active compounds read low 0.986 | S. cerevisiae deletion strains, locus YML032C, strain rad52, active compounds read low 0.974 | S. cerevisiae deletion strains, locus YML120C, strain ndi1, active compounds read low 0.999 | S. cerevisiae deletion strains, locus YML124C, strain tub3, active compounds read low 0.972 | S. cerevisiae deletion strains, locus YMR058W, strain fet3, active compounds read low 1.01 | S. cerevisiae deletion strains, locus YMR078C, strain ctf18, active compounds read low 0.954 | S. cerevisiae deletion strains, locus YMR125W, strain sto1, active compounds read low 1.01 | S. cerevisiae deletion strains, locus YMR129W, active compounds read low 0.99 | S. cerevisiae deletion strains, locus YMR205C, strain PFK2, active compounds read low 0.998 | S. cerevisiae deletion strains, locus YMR223W, strain ubp8, active compounds read low 0.987 | S. cerevisiae deletion strains, locus YMR231W, strain pep5, active compounds read low 0.992 | S. cerevisiae deletion strains, locus YMR263W, strain SAP30, active compounds read low 0.953 | S. cerevisiae deletion strains, locus YMR307W, strain GAS1, active compounds read low 0.948 | S. cerevisiae deletion strains, locus YNL067W, strain RPL9B, active compounds read low 0.996 | S. cerevisiae deletion strains, locus YNL071W, strain lat1, active compounds read low 0.98 | S. cerevisiae deletion strains, locus YNL128W, strain TEP1, active compounds read low 0.987 | S. cerevisiae deletion strains, locus YNL153C, strain GIM3, active compounds read low 0.993 | S. cerevisiae deletion strains, locus YNL183C, strain NPR1, active compounds read low 0.925 | S. cerevisiae deletion strains, locus YNL209W, strain ssb2, active compounds read low 0.983 | S. cerevisiae deletion strains, locus YNL233W, strain BNI4, active compounds read low 0.981 | S. cerevisiae deletion strains, locus YNL248C, strain rpa49, active compounds read low 0.985 | S. cerevisiae deletion strains, locus YNL250W, strain rad50, active compounds read low 0.956 | S. cerevisiae deletion strains, locus YNL271C, strain bni1, active compounds read low 0.963 | S. cerevisiae deletion strains, locus YNL298W, strain CLA4, active compounds read low 0.972 | S. cerevisiae deletion strains, locus YNL307C, strain MCK1, active compounds read low 0.975 | S. cerevisiae deletion strains, locus YNL322C, strain KRE1 (second series), active compounds read low 0.968 | S. cerevisiae deletion strains, locus YNL322C, strain KRE1, active compounds read low 0.997 | S. cerevisiae deletion strains, locus YNR049C, strain mso1, active compounds read low 1 | S. cerevisiae deletion strains, locus YNR052C, strain pop2, active compounds read low 0.97 | S. cerevisiae deletion strains, locus YOL006C, strain TOP1, active compounds read low 0.965 | S. cerevisiae deletion strains, locus YOL012C, strain htz1 1.01 | S. cerevisiae deletion strains, locus YOL147C, strain pex11, active compounds read low 0.981 | S. cerevisiae deletion strains, locus YOR001W, strain rrp6, active compounds read low 1.01 | S. cerevisiae deletion strains, locus YOR061W, strain CKA2, active compounds read low 0.986 | S. cerevisiae deletion strains, locus YOR069W, strain VPS5, active compounds read low 0.981 | S. cerevisiae deletion strains, locus YOR070C, strain gyp1, active compounds read low 0.998 | S. cerevisiae deletion strains, locus YOR080W, strain dia2, active compounds read low 0.986 | S. cerevisiae deletion strains, locus YOR083W, strain WHI5, active compounds read low 0.933 | S. cerevisiae deletion strains, locus YOR106W, strain vam3, active compounds read low 0.977 | S. cerevisiae deletion strains, locus YOR136W, strain idh2, active compounds read low 0.967 | S. cerevisiae deletion strains, locus YOR144C, strain elg1, active compounds read low 0.958 | S. cerevisiae deletion strains, locus YOR184W, strain ser1, active compounds read low 0.966 | S. cerevisiae deletion strains, locus YOR231W, strain MKK1, active compounds read low 0.978 | S. cerevisiae deletion strains, locus YOR265W, strain rbl2, active compounds read low 0.988 | S. cerevisiae deletion strains, locus YOR270C, strain vph1, active compounds read low 0.981 | S. cerevisiae deletion strains, locus YOR290C, strain snf2, active compounds read low 0.987 | S. cerevisiae deletion strains, locus YOR316C, strain cot1, active compounds read low 0.972 | S. cerevisiae deletion strains, locus YPL051W, strain arl3, active compounds read low 0.988 | S. cerevisiae deletion strains, locus YPL055C, strain LGE1, active compounds read low 1 | S. cerevisiae deletion strains, locus YPL078C, strain atp4, active compounds read low 0.988 | S. cerevisiae deletion strains, locus YPL106C, strain sse1, active compounds read low 0.958 | S. cerevisiae deletion strains, locus YPL240C, strain hsp82, active compounds read low 1.02 | S. cerevisiae deletion strains, locus YPL241C, strain CIN2, active compounds read low 0.993 | S. cerevisiae deletion strains, locus YPL256C, strain CLN2, active compounds read low 0.972 | S. cerevisiae deletion strains, locus YPR119W, strain clb2, active compounds read low 0.974 | S. cerevisiae deletion strains, locus YPR141C, strain kar3, active compounds read low 0.952 | S. cerevisiae deletion strains, locus YPR163C, strain tif3, active compounds read low 0.965 | S. cerevisiae deletion strains, locus YPR167C, strain met16, active compounds read low 0.965 | S. cerevisiae deletion strains, strain wtn01, active compounds read low 0.982 | S. cerevisiae strains, strain wild type, active compounds read low 0.993
